MCF10A rerep: DNA re-replication induction in MCF 10a cells. MCF 10A DNA re-replication, Hoechst nuclear intensity, 48 h. Potency, µM (top dose mostly 46.1 µM), actives largely listed as activators. 350,000 compounds, 2.9% hits; further: nearly all actives have a fitted effect of over 50% in size
KB-3-1 cytotox: kills parental KB-3-1 adenocarcinoma cells | AID 1347075 | KB-3-1 viability, CellTiter-Glo ATP luminescence, 72 h | 400,000 compounds, 1.4% hits | Potency, µM (doses to about 46.1 µM), actives largely listed as cytotoxic; further: nearly all actives have a fitted effect of over 60% in size
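Cytotoxicity in the drug-sensitive parental line KB-3-1 was scored as loss of CellTiter-Glo luminescence following 72 h incubation with compound. Values come from curve fitting of normalized concentration-response data.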
hERG WT inh: inhibitors of human wildtype KCNH2 potassium channel. activity change, % at 1.84 µM. 340,000 compounds, 0.37% hits. U2OS, BacMam KCNH2, thallium flux FluxOr; stronger effect = lower value. Q12809;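 active means maximum activity change below -70%; inconclusive means maximum activity change between -70% and -50%; inactive means maximum activity change above -50%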
Target sequence (Q12809 whole entry, looked up): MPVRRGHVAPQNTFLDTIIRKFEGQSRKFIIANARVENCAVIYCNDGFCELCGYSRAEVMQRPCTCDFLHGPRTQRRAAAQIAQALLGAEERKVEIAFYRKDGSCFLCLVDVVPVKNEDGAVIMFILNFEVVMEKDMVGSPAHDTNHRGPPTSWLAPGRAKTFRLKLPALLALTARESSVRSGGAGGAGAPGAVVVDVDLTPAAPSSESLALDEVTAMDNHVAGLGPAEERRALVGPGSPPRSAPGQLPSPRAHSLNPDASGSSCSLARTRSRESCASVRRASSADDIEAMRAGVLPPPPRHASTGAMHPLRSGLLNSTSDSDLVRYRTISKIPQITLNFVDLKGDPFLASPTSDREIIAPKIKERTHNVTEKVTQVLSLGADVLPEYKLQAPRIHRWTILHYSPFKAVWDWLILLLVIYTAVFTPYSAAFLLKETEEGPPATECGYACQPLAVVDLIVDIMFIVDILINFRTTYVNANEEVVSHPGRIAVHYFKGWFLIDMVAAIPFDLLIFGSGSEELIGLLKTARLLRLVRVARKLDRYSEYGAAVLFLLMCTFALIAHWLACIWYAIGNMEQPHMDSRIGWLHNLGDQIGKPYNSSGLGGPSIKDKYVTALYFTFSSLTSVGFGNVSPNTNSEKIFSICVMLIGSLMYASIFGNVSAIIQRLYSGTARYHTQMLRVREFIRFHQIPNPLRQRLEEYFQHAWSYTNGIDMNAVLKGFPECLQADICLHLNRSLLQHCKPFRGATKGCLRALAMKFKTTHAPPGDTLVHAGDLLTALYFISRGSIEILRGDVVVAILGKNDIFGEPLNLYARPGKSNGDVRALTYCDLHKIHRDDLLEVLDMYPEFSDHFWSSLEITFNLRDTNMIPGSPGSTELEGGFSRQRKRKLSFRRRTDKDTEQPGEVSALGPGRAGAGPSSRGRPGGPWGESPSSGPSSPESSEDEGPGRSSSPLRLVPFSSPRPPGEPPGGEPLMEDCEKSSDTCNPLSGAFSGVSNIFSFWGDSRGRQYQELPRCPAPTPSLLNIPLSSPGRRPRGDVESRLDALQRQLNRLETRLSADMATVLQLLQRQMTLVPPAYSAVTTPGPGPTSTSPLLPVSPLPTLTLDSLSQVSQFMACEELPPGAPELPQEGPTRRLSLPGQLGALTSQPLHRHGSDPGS
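U2OS cells were transduced with wild-type KCNH2 virus (2.03 x 10^8 / mL) for 4 h at room temperature, then cultured overnight at 37 C. Thallium flux was read with FluxOr dye. Rate constants were normalized to DMSO controls.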
KCNH2 3.1 block: blocks the human KCNH2 3.1 channel isoform | U2OS KCNH2 3.1, thallium flux FluxOr; stronger effect = lower value | activity change, % (tested at about 1.8 µM) | 340,000 compounds, 0.95% hits;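 active means maximum activity change below -70%; inconclusive means maximum activity change from -70% to -50%; inactive means maximum activity change above -50%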;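 further: thallium influx rate constant from kinetic fluorescence after stimulation buffer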
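Channel expression came from 3.1 mutant virus (1.77 x 10^8 /mL) applied to suspended U2OS cells for 4 h. Flux was tracked with FluxOr dye plus Red40 quencher, and kinetic rate constants normalized to controls.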
SW480 rerep: DNA re-replication induction in SW480 cells; SW480 DNA re-replication, Hoechst DNA content imaging, 48 h; Potency, µM (highest dose often 46.1 µM), hits mostly activators; 340,000 compounds, 1.8% hits; further: nearly all actives have a fitted effect of over 55% in size
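Readout is total intensity of Hoechst-stained nuclei, excited at 405 nm and collected at 500-530 nm. Compound treatment lasted 48 hr at 37 C in 5% CO2 before staining.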
KB-V1 MDR tox: kills drug-selected multidrug resistant KB-V1 cells | KB-V1 MDR cells viability, CellTiter-Glo, 72 h | Potency, µM (series often up to 46.1 µM), most hits filed as cytotoxic | 400,000 compounds, 3.4% hits | AID 1347076; further: nearly all actives have a fitted effect of over 60% in size
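KB-V1 MDR subline cells in DMEM (phenol-red free, 10% FBS) exposed to compounds in qHTS concentration series for 72 h at 37 degrees C. Viability read by CellTiter-Glo luminescence; concentration-effect curves fitted after normalization and correction.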
A number is an active result; 0 = inactive; ? = inconclusive; - = no result given; ! = repeats disagree; [ ] = remark or other dose. Shown are actives, neighbours in structure and some others; about 7.6% of the full set was active somewhere. Unless noted, the call rests on the fitted dose curve; in most records, active means well fitted curve in the direction sought with a large enough effect; inconclusive means small, poorly fitted or top-dose-only effect, or another doubt; inactive means no such curve, though single readings can be large; an effect the other way counts as inactive or inconclusive.

SMILES	MCF10A rerep	KB-3-1 cytotox	hERG WT inh	KCNH2 3.1 block	SW480 rerep	KB-V1 MDR tox
Cc1ccc(NC(=O)c2ncn(CCCNCCCc3ccccc3)n2)cc1C	0	0	-80	-91	?	0
O=C(c1ccc(Oc2ccc(C(F)(F)F)cc2[N+](=O)[O-])cc1)N1CCOCC1	0	?	0	0	0	23.1µM
CCCN(CCC)CCCNC(=S)Nc1ccc2nc(N3CCN(CC)CC3)cc(C)c2c1	0	0	0	0	0	0
Cc1cccc(CS(=O)(=O)c2ncc(Cl)c(C(=O)Nc3nnc(C(C)C)s3)n2)c1	?	16µM	0	0	?	16µM
CC(C)C[C@@H](CN1CCCC1CN1C(=S)NC[C@@H]1Cc1ccc(O)cc1)N1C[C@H](Cc2ccccc2)N(CCc2ccccc2)C1=S (some centres undefined)	0	?	-71	0	?	0
COc1cc(OC)c2c(-c3ccccc3)cc(=O)oc2c1C(CCN1CCN(c2ccccc2)CC1)c1ccc(N(C)C)cc1 (centres undefined)	0	0	-	-	0	0
Cc1ccc(C)c(OC(=O)c2cccc(S(=O)(=O)N3CCN(C)CC3)c2)c1	0	0	0	0	0	0
CCOC(=O)C(=O)NNc1ccccc1C	?	0	0	0	0	0
Cc1cc(N2C(=O)C(O)=C(C(=O)c3ccc(C)o3)C2c2cccc(Cl)c2)no1 (centres undefined)	-	?	0	0	-	?
Cc1ccc(SC2=C[C@@]3(O)CC[C@@H](O)[C@@](Sc4ccc(C)cc4)(C2=O)[C@H]3O)cc1	-	?	-	-	-	16µM
COCCNc1nc(N2CCCCC2)c2cnn(C)c2n1	0	0	0	0	?	0
N#Cc1c(N)n(-c2ccc(C(=O)O)cc2)c2nc3ccccc3nc12	18µM	0	0	0	?	0
C=CCn1c(SCc2nc3ccccc3[nH]2)nnc1-c1ccccn1	0	0	0	0	0	0
Cc1ccc(OCc2nnc(SCC(=O)Nc3cccc4ccccc34)n2-c2ccccc2)cc1	18µM	0	0	0	0	?
COc1ccc(NC(=O)CN2C(=O)CC(c3ccco3)Sc3ccccc32)cc1OC (centres undefined)	-	0	-	-	-	18.4µM
CNc1nc2c(c(=O)n(C)c(=O)n2C)n1Cc1ccccc1	0	0	0	0	0	0
N#Cc1cc2c(nc1SCC(=O)Nc1sc3c(c1C#N)CCC3)CCC2	?	0	0	0	0[9.22 µM]	0
COc1ccc(C(C)(O)c2nc(-c3ccoc3)cs2)cc1 (centres undefined)	-	0	-	-	-	0
Cc1ccc(C)c(Nc2nc3c(S(=O)(=O)c4ccccc4)nnn3c3ccccc23)c1	0	0	0	-71.6	0	0
N#Cc1ccccc1NC(=O)COC(=O)/C=C/c1cn(-c2ccccc2)nc1-c1ccc(Cl)cc1	0	23.1µM	0	0	0	0
Cc1ccc(S(=O)(=O)N2CC=C(c3c(C)n(C)c4ccccc34)CC2)cc1	?	0	0	0	0	0
CN(C)S(=O)(=O)c1ccc(-c2cn3ccccc3n2)cc1	0	0	0	0	0	16µM
CCOC(=O)c1cc2c(=O)n3cccc(C)c3nc2n(CC2CCCO2)c1=NC(C)=O (centres undefined)	?	?	0	0	0	0
C=CCNC1=C2C[C@@H](C)C[C@H](OC)[C@H](O)[C@@H](C)/C=C(\C)[C@H](OC(N)=O)[C@@H](OC)/C=C\C=C(/C)C(=O)NC(=CC1=O)C2=O	0.0668µM	-	-	-	0	-
Cc1ccc(NC(=O)CSC2=NN3CCCC(=O)N=C3S2)cc1Cl	0	0	0	0	0	0
SMILES	MCF10A rerep	KB-3-1 cytotox	hERG WT inh	KCNH2 3.1 block	SW480 rerep	KB-V1 MDR tox
CC(NC(=O)CCSCCC(=O)NC(C)c1ccccc1)c1ccccc1 (centres undefined)	0	0	0	0	0	16.4µM
O=C(CCS(=O)(=O)c1ccccc1)OCc1ccc([N+](=O)[O-])cc1	0	0	0	0	0	0
CC(C)[C@@H](CO)NC(=O)c1ccc2c3n(nc2c1)-c1ccccc1CO3	0	0	0	0	0	0
Cc1cc(C(=O)c2ccccc2)c(NC(=O)CCl)s1	?	?	0	0	?	0
Cc1cccc(N2CCN(C(=O)c3cccc(S(=O)(=O)N4CCCCC4)c3)CC2)c1C	15µM	?	0	0	?	?
COC(=O)COc1cccc(NC(=O)C(c2ccccc2)c2ccccc2)c1	0	0	0	0	0	0
O=C(c1cccs1)N1N=C(c2ccccc2)CC1c1ccc(O)cc1 (centres undefined)	?	0	0	0	0	13µM
COc1cc(OC)cc(C(=O)Nc2ccc(Nc3ccccc3)cc2)c1	0	0	0	-85.5	0	0
Cc1ccc(/C=C/c2ccc(N(C)C)cc2)[n+](C)c1	0	2.06µM	0	0	0	0
CCCNC(=O)c1cccc(S(=O)(=O)N2CC3(C)CC2CC(C)(C)C3)c1 (centres undefined)	0	0	0	0	0	2.1µM
CC(=O)N1CCc2cc(S(=O)(=O)NCCC(=O)N3CCN(Cc4ccccc4)CC3)ccc21	0	?	0	0	0	16µM
COc1cc(/C=N/n2cnc3scc(-c4cccs4)c3c2=O)cc(OC)c1OC	0	4.61µM	0	0	?	?
CC(=O)c1ccc2c(c1)C1C=CCC1C(c1cc3c(cc1Br)OCO3)N2 (centres undefined)	4.11µM	5.8µM	0	0	11.6µM	6.51µM
CN(CC(=O)Nc1cccc(F)c1)C(=O)c1csc2c1CCCC2	0	0	0	0	0	0
CC1CCC(C(C)C)C(OC(=O)Cn2c(-c3ccc(Br)cc3)[n+](C)c3ccccc32)C1 (centres undefined)	?	18.4µM!	-104.2!	?	?	?
Cn1c(=O)c2c(nc(N3CCN(c4ccc([N+](=O)[O-])cc4)CC3)n2C)n(C)c1=O	0	0	0	?	0	?
CCOc1ccccc1NC(=O)Cn1c(=O)n(-c2ccc(F)cc2)c(=O)c2sc3ccccc3c21	-	?	-	-	-	0
COC(=O)c1nc2ccc(N3CCOCC3)cc2c(C)c1C(=O)OC	0	0	0	0	0	0
CC(O)c1nc2ccccc2[nH]1 (centres undefined)	-	0	-	-	-	0
COC(CNC(=O)Cc1c(C)nc2c(-c3ccccc3)c(C)nn2c1C)OC	0	0	0	0	0	?
CCN(CC)C(=O)c1ccc(Nc2nnc(C)c3ccccc23)cc1	0	0	0	0	0	11.6µM
COc1ccc(COc2cccnc2N)cc1	0	0	0	0	0	0
O=C(Nc1ccc2oc(-c3ccccc3)nc2c1)c1ccncc1	0	?	0	0	0	8.2µM
COc1cc2c(cc1OC)CN(C(=O)CCOc1ccccc1)CC2	?	0	0	0	?	?

Screens from PubChem BioAssay.
